Results reported in PubChem BioAssay AID1863 (Southern Research Specialized Biocontainment Screening …, 2009).
Screen size: about 300,000 compounds; about 480 (0.16%) were called active.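 Rule for the calls: active = inhibition over 29.93%, a cutoff 3 SD above the screen mean, later confirmed by dose response; inconclusive = inhibition over 29.93% but no dose response follow-up; inactive = inhibition at most 29.93% or unconfirmed.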 Not all results are given here. Measured potencies and affinities stand elsewhere. Peptide text beside a SMILES is read from it. * marks the point of attachment. Boc = CC(C)(C)OC(=O)*

Test: PhoP-dependent GFP reporter repression – Salmonella Typhimurium, primary screen (AID 1863);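 note: 0% = low Mg2+ inducing control and 100% = high Mg2+ repressing control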
Conditions: S. Typhimurium PhoP-regulated promoter GFP reporter, 4 h; at 50 µM; active compounds read high

inhibition, inactive:
CCC(=O)c1cc2c(cc1NC(=O)c1ccccc1)OCCO2 5.62%
CN(C)S(=O)(=O)c1ccc(N2CCCC2)c(C(=O)Nc2nc(-c3ccc(F)c(F)c3)cs2)c1 3.09%
Cc1ccc(CN2C(=O)NC(Cc3c[nH]c4ccccc34)C2=O)cc1 (configuration not stated) 4.26%
COC(=O)c1cc(NC(=O)CC2SCCNC2=O)cc(C(=O)OC)c1 (configuration not stated) -10.7%
COc1ccc(/C=N/Nc2cc(N(C)C)nc(N(C)C)n2)cc1 -15.8%
CC(C)(C)c1ccc(C(=O)N2CCC(C(=O)NCc3ccncc3)CC2)cc1 -6.15%
O=C(NCc1cccs1)c1cc(S(=O)(=O)N2CCCCC2)ccc1Cl 2.07%
COc1cc(C(=O)NCc2cccc3ccccc23)ccc1OCc1ccccc1 -2.04%
COc1ccc(/C(N)=N/O)c(OC)c1 -1.42%
Nc1ccc(-n2ccnc2)cc1 1.57%
CCCCOc1ccc(CSC(=N)N)cc1Cl 0.89%
CCCOc1ccc(Br)cc1CSC(=N)N 55.8%
COc1ccc(Br)cc1CSC(=N)N 5.81%
CCOc1ccc(CSC(=N)N)cc1[N+](=O)[O-] 41%
COc1ccc(CSC(=N)N)cc1[N+](=O)[O-] 5.38%
CCOc1ccc(Br)cc1CSC(=N)N 26.3%
C/C(=N\NC(=O)CNC(=O)c1ccc(F)cc1)c1ccco1 4.52%
Cc1ccc(NC(=O)N[C@@H](CC(C)C)C(=O)O)c(C)c1 -7.38%
O=C(NCc1ccccn1)Nc1ccccc1Cl -6.1%
CCN(CCN1CCCC1)C(=O)C1CCC(=O)N(CCCN2CCOCC2)C1 (configuration not stated) 2.18%
CCCCCCn1c(N2CCCC2)nc2c1c(=O)[nH]c(=O)n2C 2.66%
O=C1CCCN1CCCNS(=O)(=O)c1ccccc1 10.7%
Cc1cc(C)nc(N/C(=N\S(=O)(=O)Cc2ccccc2)Nc2cccc(Cl)c2C)n1 8.54%
CC(C)(C)OC(=O)N1CCC[C@@H]1CO 1.69%
CC(C)CC(NC(=O)OC(C)(C)C)C(=O)NC(C(=O)N1CCCC1C(N)=O)C(C)C (stereo not drawn) (Boc-Leu-Val-Pro-NH2; configuration not given here) -6.98%
CCCC(=O)N1CC(=O)Nc2ccc(C)cc2C1c1ccccc1 (configuration not stated) -6.57%
S=C(NCc1ccccc1)N1CCCCC1 0.84%
O=S(=O)(NCC(c1ccc2c(c1)OCO2)N1CCOCC1)c1ccc(Cl)cc1 (configuration not stated) -2.72%
CC(=O)c1c(C)n([O-])c2cc(C)ccc2[n+]1=O -0.54%
O=[n+]1c2c(n([O-])c3cc(F)c(F)cc31)CCCC2 -5.91%
CC(=O)c1c(C)n([O-])c2ccc(C)cc2[n+]1=O 0.85%
COc1ccc2c(c1)[n+](=O)c(C(C)=O)c(C)n2[O-] 7.33%
Cc1ccc(NC2c3ncccc3C(=O)N2Cc2ccco2)c(C)c1 (configuration not stated) -7.26%
O=C(CCSCCC(=O)N1CCCC1)N1CCCC1 0.69%
Cc1c(C)n2c(SCC(=O)NC3CCCCC3)nnc2[nH]c1=O 2.36%
CC(=O)c1c(N2CCN(c3ccc(F)cc3)CC2)nc(=S)n(Cc2ccccc2)c1C -9.08%
CCN(CC)CC(=O)Nc1ccc(-c2ccc(NC(=O)CN(CC)CC)c(OC)c2)cc1OC -5.12%
O=C(O)c1ccc(NC(=O)C(c2ccccc2)c2ccccc2)cc1 -7.69%
COc1cccc(C2c3[nH]c4ccccc4c3CCN2C(=O)Cn2cncn2)c1OC (configuration not stated) -2.77%
CCN(CC)C(=O)Oc1nnc(SC(C)C)n1-c1ccc(Cl)cc1 -0.67%
O=C(Nc1nc(-c2cccs2)cs1)c1ccc(Cl)s1 7.37%
O=C(Nc1nc(-c2ccccn2)cs1)c1ccc(Br)s1 8.88%
CCOC(=O)c1c(C)[nH]c(C(=O)COC(=O)CNC(=O)c2ccccc2Cl)c1C -9.12%
Cc1occc1C(=O)NC(C)C(C)(C)C (configuration not stated) 0.78%
Cc1ccccc1CSCCC(=O)NCCC1=CCCCC1 6.03%
Cn1c(=O)c(-c2ccccc2)nc2ccccc21 -3.46%
Cn1nc(-c2ccc(Cl)cc2)nc2c(=O)n(C)c(=O)nc1-2 20.5%
COc1ccc(CCNCC(O)Cn2c3ccccc3c3ccccc32)cc1OC (configuration not stated) -4.43%
COc1ccccc1NCC(O)Cn1c2ccccc2c2ccccc21 (configuration not stated) -3.61%
COc1ccc(NC(=O)C2=NN(C3CCS(=O)(=O)C3)C(=O)CC2)cn1 (configuration not stated) 3.89%
O=C(CSc1oc(-c2cccs2)nc1S(=O)(=O)c1ccc(F)cc1)NCC1CCCO1 (configuration not stated) -4.95%
CSC[C@H](NC(=O)Cc1c(C)c2cc3c(C)c(C)oc3cc2oc1=O)C(=O)N[C@@H](Cc1ccccc1)C(=O)O 5.06%
Cc1ccc(C(=O)CC(=O)c2ccccc2)cc1 6.5%
Cc1ccc(C(=O)Nc2ccccc2Sc2ccccc2)cc1 -6.94%
COc1cccc(NC(=O)CCC2CCN(C(=O)c3sccc3C)CC2)c1 -6.68%
O=C(CCNC(=O)c1ccc([N+](=O)[O-])cc1)NCCc1ccc(Cl)cc1 8.36%
COCCCn1c(=O)c2sccc2n2c(CCCC(=O)N(C)Cc3ccco3)nnc12 -1.76%
Cn1ccnc1SCC(=O)NC1CC1 6.54%
Cc1cc(Nc2cccc(F)c2)nc(NCc2ccccc2)n1 4.66%
Cc1cc(Nc2ccccc2)nc(NCc2ccccc2)n1 19.9%
Cc1[nH]c(=O)[nH]c(=O)c1S(=O)(=O)Nc1ccc(Cl)c([N+](=O)[O-])c1 5.49%
O=Cc1ccc2ccc3cccnc3c2n1 -0.13%
O=S1(=O)NC(=NCCc2ccccn2)c2ccccc21 10.3%
CCOC(=O)c1ccc2c(c1)NC(=O)C(N1CCN(c3ccc(OC)cc3)CC1)S2 (configuration not stated) 8.89%
COc1ccc(N(C(=O)c2ccncc2)S(=O)(=O)c2cccs2)cc1 8.99%
Cc1ccccc1-n1c(SCC(=O)c2cc(C)n(C)c2C)nnc1-c1ccncc1 -15.5%
O=C(N/N=C/c1ccc[nH]1)c1cccc([N+](=O)[O-])c1 2.02%
O=C(N/N=C/c1ccc[nH]1)c1ccc([N+](=O)[O-])cc1 5.92%
Cn1c(CCCOc2ccc(Cl)cc2Cl)nnc1SCC(=O)Nc1ccc(F)c(Cl)c1 -2.33%
CCC(=O)c1ccc(OCC(=O)OCC(=O)c2cc(C)n(CC3CCCO3)c2C)cc1 (configuration not stated) -5.94%
CCOC(=O)N1CCN(S(=O)(=O)c2ccc(C(=O)N(CCN(C)C)c3nc4ccc(Cl)cc4s3)cc2)CC1 14%
CCOc1c(Cl)cc(CNCc2ccncc2)cc1OC 2.05%
O=C(Nc1ncccc1O)C1CCN(S(=O)(=O)c2ccc3ccccc3c2)CC1 -9.16%
CCCCCn1c2c(c(=N)c3ccccc31)CCC2 12.1%
CCn1c2c(c(=N)c3c1CCC3)CCCC2 -3.7%
CCOC(=O)Cn1c2c(c(=N)c3ccccc31)CCC2 3.57%
CCCCn1c2c(c(=N)c3c1CCC3)CCC2 -14.8%
CCCn1c2c(c(=N)c3c1CCC3)CCCC2 -0.71%
CCn1c2c(c(=N)c3c1CCC3)CCC2 -5.05%
CCCCCCCn1c2c(c(=N)c3c1CCC3)CCCC2 5.7%
CCCCCCn1c2c(c(=N)c3c1CCC3)CCC2 12.9%
CCOn1c(SCC)nc2ccccc2c1=O 5.58%
CC(C)c1ccc(NC(=O)CCCN2C(=S)NC(C)(C)CC2C)cc1 (configuration not stated) 3.65%
COC(=O)c1ccc(NC(=O)CN2CCN(c3ccccc3C)CC2)cc1 -8.21%
O=C(Nc1ccccc1)c1cc(S(=O)(=O)NCc2ccncc2)ccc1Cl -1.47%
CCc1c(C(=O)NNC(=S)NCC2CCCO2)csc1C (configuration not stated) 8.11%
COc1ccc(OC)c(-c2csc(NC(=O)c3ccccc3F)n2)c1 -4.14%
Cc1cc(C)c2cc(C=O)c(Cl)nc2c1 3.78%
CCOC(=O)CN1CC23C=CC(O2)C(C(=O)NCc2ccc(C)cc2)C3C1=O (configuration not stated) 10.7%
CC(C)CCNC(=O)C12CN(Cc3ccccc3)CC1C(c1ccc([N+](=O)[O-])cc1)=NO2 (configuration not stated) 16.1%
COc1ccc(/C=C2\SC(=S)N(C(C)C(=O)NC3C=CS(=O)(=O)C3)C2=O)cc1 (configuration not stated) -13.9%
CC(C(=O)NC1C=CS(=O)(=O)C1)N1C(=O)/C(=C/c2cccc(Cl)c2)SC1=S (configuration not stated) 27.8%
CC(C(=O)N(C)C1CCS(=O)(=O)C1)N1C(=O)/C(=C/c2ccc(F)cc2)SC1=S (configuration not stated) 3.59%
CC(C(=O)NC1C=CS(=O)(=O)C1)N1C(=O)/C(=C\c2ccccc2)SC1=S (configuration not stated) -3.24%
Cc1nn(C)c(C(=O)N/N=C/c2cccc(Oc3ccccc3)c2)c1Br 8.95%
COc1ccc(CC(=O)N2CC3(C)CC2CC(C)(C)C3)cc1 (configuration not stated) 1.16%
COc1ccc(F)c(CN2CCCC(CNS(=O)(=O)c3cccc4cccnc34)C2)c1 (configuration not stated) -5.85%
